Experimental data as given in PubChem BioAssay (Tox21).
Results filed as inconclusive are left out. The source made the active and inactive calls. Unless noted, calls come from the whole dose curve; as a rule, active = well fitted curve in the direction sought with a large enough effect in the repeat runs; inconclusive = weak or mixed curves; inactive = no such curve, though single readings can be large; an effect the other way counts as inactive or inconclusive.

Legend:
[1] = molecular target: Thyrotropin receptor (Homo sapiens) (UniProt P16473); test: qHTS assay to identify small molecule agonists of the thyroid stimulating hormone receptor (TSHR) signaling pathway (AID 1224843; calls by dose curve; note: nearly all actives have a fitted effect of over 45% in size)
Chain of Thyrotropin receptor (Homo sapiens) (P16473 whole entry, looked up): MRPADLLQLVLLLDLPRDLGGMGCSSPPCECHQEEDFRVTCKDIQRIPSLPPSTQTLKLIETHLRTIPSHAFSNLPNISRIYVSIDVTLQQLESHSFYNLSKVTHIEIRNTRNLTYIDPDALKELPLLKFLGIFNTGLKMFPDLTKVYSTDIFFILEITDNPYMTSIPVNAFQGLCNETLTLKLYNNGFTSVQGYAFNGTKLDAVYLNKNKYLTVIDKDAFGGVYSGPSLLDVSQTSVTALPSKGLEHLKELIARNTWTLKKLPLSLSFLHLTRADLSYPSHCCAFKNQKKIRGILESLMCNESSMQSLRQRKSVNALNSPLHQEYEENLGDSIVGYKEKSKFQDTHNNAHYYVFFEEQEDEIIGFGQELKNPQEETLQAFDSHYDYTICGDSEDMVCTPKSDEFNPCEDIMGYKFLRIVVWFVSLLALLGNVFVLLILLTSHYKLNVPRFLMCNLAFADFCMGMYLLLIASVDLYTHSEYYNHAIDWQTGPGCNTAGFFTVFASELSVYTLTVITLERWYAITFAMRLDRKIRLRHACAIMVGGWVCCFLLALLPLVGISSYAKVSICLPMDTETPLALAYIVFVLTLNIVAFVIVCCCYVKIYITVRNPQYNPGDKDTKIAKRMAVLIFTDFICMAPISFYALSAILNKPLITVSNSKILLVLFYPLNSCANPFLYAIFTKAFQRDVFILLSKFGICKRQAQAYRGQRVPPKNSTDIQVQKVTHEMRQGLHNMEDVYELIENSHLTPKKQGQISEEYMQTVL
How it was run: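 Compounds are titrated over 15 concentrations, in triplicate, onto TSHR-HEK293 cells seeded at 800/well. Plates sit 30 min at room temperature before cAMP-d2 and anti-cAMP cryptate are added; signal is read after a further hour.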

[2] = qHTS assay to identify small molecule agonists of H2AX (AID 1224845; active = well fitted activation curve with a large enough effect in the signal ratio in the repeat runs, not every such curve was filed as active; the % refers to the signal ratio)
How it was run: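 Wild-type CHO-K1 cells plated overnight, then exposed 3 hr at 37C to compounds at 15 concentrations (0.76% DMSO). Lysed, then HTRF anti-pH2AX(S139)-cryptate/anti-H2AX-d2 detection after 24 hr at room temperature; emissions 665 and 620 nm.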

[3] = qHTS assay to identify small molecule agonists of the hypoxia (HIF-1) signaling pathway (AID 1224846; active = well fitted activation curve with a large enough effect in the signal ratio in the repeat runs, not every such curve was filed as active; the % refers to the signal ratio)
How it was run: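 Compounds from the Tox21 10K library, dissolved in DMSO, are tested for induction of a hypoxia response element–controlled beta-lactamase reporter in ME-180 cells. Exposure lasts 17 hrs at 37C after a 5 hr settling period, followed by CCF4-AM FRET substrate.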

[4] = qHTS assay to identify small molecule agonists of H2AX - cell viability counter screen (AID 1224847; calls by dose curve; note: top concentration of the series differs between compounds; nearly all actives have a fitted effect of over 30% in size)
How it was run: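 CHO-K1 wt, 1000 cells/well, o/n 37C; cpds 15 conc, 3 h 37C, 0.76% DMSO; CellTiter-Glo, 30 min RT, luminescence.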

[5] = qHTS assay to identify small molecule antagonists of the estrogen related receptor (ERR) signaling pathway from Tox21 library (AID 1224848); note: nearly all actives have a fitted effect of over 50% in size; note: potency is the fitted concentration of half-maximal effect
How it was run: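 First, 2,000 ERR cells per well were plated and held 6 h at 37 C/5% CO2. Next, compounds in DMSO were pinned in and left 18 h at 37 C. Finally, ONE-Glo was added and luminescence read after 30 min at room temperature.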

[6] = qHTS assay to identify small molecule agonists of the estrogen related receptor (ERR) signaling pathway from Tox21 library (AID 1224849; calls by dose curve; note: nearly all actives have a fitted effect of over 15% in size); details: ERR reporter cell line, ONE-Glo luciferase, 18 h; at 92.4 µM (top of the series) unless noted
How it was run: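 Cells carrying the ERR reporter were plated and allowed to settle for 6 h, exposed to library compounds for 18 h at 37 C, then lysed with ONE-Glo and luminescence measured.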

[7] = qHTS RealTime-Glo MT Cell Viability Assay in HepG2 cells - 24 hour (AID 1224867); note: nearly all actives have a fitted effect of over 50% in size
How it was run: (§1)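 qHTS, HepG2, 600 cells/well, RealTime-Glo (NanoLuc + prosubstrate) added with cells; 5 h preincubation; DMSO compound addition; 37 C; luminescence at 0/8/16/24/32/40 h.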

[8] = A CellTox Green Cytotoxicity Assay to monitor cytotoxicity in HEK293 cells - 0 hour (AID 1224869); note: nearly all actives have a fitted effect of over 50% in size
How it was run: (§2)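 Cells (HEK293, 600/well) and dye reagent are dispensed together. After 5 h at 37 C, 23 nL compound is pinned in. Plates stay at 37 C for 40 h with fluorescence read at 0h, 8h, 16h, 24h, 32h and 40h.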

[9] = qHTS RealTime-Glo MT Cell Viability Assay in HepG2 cells - 40 hour (AID 1224870); note: nearly all actives have a fitted effect of over 50% in size
How it was run: (§3)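 HepG2 cells mixed with RealTime-Glo MT reagents (NanoLuc plus cell-permeant prosubstrate) were seeded at 600 cells/well, incubated 5 h at 37 C/5% CO2, then pinned with compounds in DMSO; nonlytic luminescence tracked viability during 40 h treatment.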

[10] = A CellTox Green Cytotoxicity Assay to monitor cytotoxicity in HEK293 cells - 40 hour (AID 1224871); note: nearly all actives have a fitted effect of over 45% in size
How it was run: as §2

[11] = qHTS RealTime-Glo MT Cell Viability Assay in HepG2 cells - 8 hour (AID 1224873); note: nearly all actives have a fitted effect of over 55% in size
How it was run: as §3

[12] = A CellTox Green Cytotoxicity Assay to monitor cytotoxicity in HepG2 cells - 16 hour (AID 1224876); note: nearly all actives have a fitted effect of over 45% in size
How it was run: (§4)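 Cells and non-lytic dye reagent are dispensed together (600 HepG2 cells/well) and incubated 5 h before DMSO compound transfer. Kinetic fluorescence is then recorded in the same wells during 40 h at 37 C.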

[13] = qHTS RealTime-Glo MT Cell Viability Assay in HepG2 cells - 32 hour (AID 1224877); note: nearly all actives have a fitted effect of over 55% in size
How it was run: as §1

[14] = A CellTox Green Cytotoxicity Assay to monitor cytotoxicity in HepG2 cells - 24 hour (AID 1224878); note: nearly all actives have a fitted effect of over 45% in size
How it was run: as §4

[15] = A CellTox Green Cytotoxicity Assay to monitor cytotoxicity in HepG2 cells - 40 hour (AID 1224879); note: nearly all actives have a fitted effect of over 40% in size
How it was run: as §4

[16] = qHTS assay to identify small molecule agonists of the hypoxia (HIF-1) signaling pathway - cell viability counter screen (AID 1224844; calls by dose curve; note: nearly all actives have a fitted effect of over 50% in size)
How it was run: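 Cytotoxicity was measured in parallel with the HRE-driven beta-lactamase readout: after 17 hrs of compound exposure at 37C, HRE-bla ME-180 cells received CellTiter-Glo and luminescence was recorded 30 min later.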

[17] = qHTS RealTime-Glo MT Cell Viability Assay in HEK293 cells - 32 hour (AID 1224868); note: nearly all actives have a fitted effect of over 50% in size; note: potency is the fitted concentration of half-maximal effect; for activity change, negative = cytotoxic: top concentration of the series differs between compounds
How it was run: (§5)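 Assay medium contained NanoLuc luciferase plus cell-permeant prosubstrate, added with HEK293 cells at 600 cells/well. After 5 h at 37 C/5% CO2 compounds were added; plates stayed at 37 C for 40 h with serial luminescence reads.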

[18] = qHTS RealTime-Glo MT Cell Viability Assay in HEK293 cells - 16 hour (AID 1224872); note: nearly all actives have a fitted effect of over 50% in size; note: potency is the fitted concentration of half-maximal effect; for activity change, negative = cytotoxicity: top concentration of the series differs between compounds
How it was run: as §5

[19] = qHTS RealTime-Glo MT Cell Viability Assay in HEK293 cells - 40 hour (AID 1224874); details: RealTime-Glo luminescence; max response: stronger effect = lower value; note: nearly all actives have a fitted effect of over 50% in size; note: potency is the fitted concentration of half-maximal effect
How it was run: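 Real-time viability in HEK293: signal arises when living cells convert a prosubstrate for NanoLuc in the medium, so luminescence tracks viable cell number. Compound (23 nL, DMSO) added 5 h post-seeding; kinetic reads at 0–40 h, 37 C.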

[20] = A CellTox Green Cytotoxicity Assay to monitor cytotoxicity in HEK293 cells - 24 hour (AID 1224875); note: nearly all actives have a fitted effect of over 45% in size
How it was run: as §2
% is set by controls: 0 for no effect and ±100 for the full control effect.

O=[N+]([O-])c1cc(C(F)(F)F)cc([N+](=O)[O-])c1Cl
active: Potency [5] 61.4 µM
inactive: Potency [1] | Potency [2] | outcome [3] | Potency [4] | activity change, positive = activation [6] -42.9% | Potency [7] | Potency [8] | Potency [9] | Potency [10] | Potency [11] | Potency [12] | Potency [13] | Potency [14] | Potency [15]

N#CCc1ccccc1
inactive: Potency [1] | Potency [16] | outcome [3] | Potency [4] | Potency [7] | Potency [17] | Potency [8] | Potency [9] | Potency [10] | Potency [18] | Potency [11] | max response [19] 2.97% | Potency [12] | Potency [13] | Potency [14]

CCOP(=S)(OCC)SCn1nnc2ccccc2c1=O
active: Potency [5] 27.3 µM | Potency [17] 21.9 µM | Potency [18] 21.9 µM | Potency [19] 19.5 µM
inactive: Potency [1] | Potency [16] | outcome [3] | activity change, positive = activation [6] -48.2% | Potency [7] | Potency [8] | Potency [9] | Potency [10] | Potency [20] | Potency [12] | Potency [13] | Potency [14] | Potency [15]

CCOc1nc(F)cc2nc(S(=O)(=O)Nc3c(Cl)cccc3Cl)nn12
inactive: Potency [1] | Potency [16] | outcome [3] | Potency [7] | Potency [17] | Potency [8] | Potency [10] | Potency [18] | Potency [11] | max response [19] 30.5% | Potency [20] | Potency [12] | Potency [13] | Potency [14]

ClCc1ccccc1
inactive: Potency [1] | Potency [2] | outcome [3] | Potency [4] | Potency [7] | Potency [17] | Potency [8] | Potency [9] | Potency [10] | Potency [18] | Potency [11] | max response [19] 2.64% | Potency [20] | Potency [12] | Potency [13] | Potency [14] | Potency [15]

Cl/C=C\C[N+]12CN3CN(CN(C3)C1)C2
inactive: Potency [1] | outcome [3] | Potency [4] | Potency [5] | activity change, positive = activation [6] -0.401% | Potency [7] | Potency [8] | Potency [9] | Potency [10] | Potency [11] | Potency [20] | Potency [12] | Potency [13] | Potency [14] | Potency [15]

CO[C@@H]1[C@H](OC(=O)NC(=O)CCl)CC[C@]2(CO2)[C@H]1[C@@]1(C)O[C@@H]1CC=C(C)C
inactive: activation [1] -6.28% [at 19 µM] | activation (H2AX phosphorylation) [2] 1.5% [at 31.6 µM] | activation [3] -0.119% [at 15.8 µM] | activity, negative = inhibition [5] -8.28% [at 19 µM] | activity change, positive = activation [6] -4.67% [at 19 µM] | activity change, negative = cytotoxicity [7] 0.578% [at 15.8 µM] | activity change, negative = cytotoxic [17] 8.14% [at 15.8 µM] | cytotoxicity [8] -3.97% [at 15.8 µM] | activity change, negative = cytotoxic [9] 0.252% [at 15.8 µM] | cytotoxicity increase [10] -0.615% [at 15.8 µM] | activity change, negative = cytotoxicity [18] 13.2% [at 15.8 µM] | viability change, negative = cytotoxic [11] -0.3% [at 15.8 µM] | max response [19] 1.55% | activity change [20] -10.2% [at 15.8 µM, stronger effect = higher value] | cytotoxicity increase [12] -3.75% [at 15.8 µM] | activity change, negative = cytotoxic [13] 1.26% [at 15.8 µM] | cytotoxicity [14] -1.01% [at 15.8 µM] | cytotoxicity increase [15] -2% [at 15.8 µM]

CCOC(=O)C(Cl)C(C)=O (configuration not stated)
inactive: Potency [1] | Potency [2] | outcome [3] | Potency [4] | Potency [7] | Potency [17] | Potency [8] | Potency [9] | Potency [10] | Potency [18] | Potency [11] | max response [19] -9.27% | Potency [20] | Potency [12] | Potency [13] | Potency [14]

Clc1ccc(C(OCCN2CCCCC2)c2ccccc2)cc1 (configuration not stated)
inactive: Potency [1] | Potency [2] | outcome [3] | Potency [4] | activity change, positive = activation [6] -17.2% [at 42.5 µM] | Potency [7] | Potency [8] | Potency [9] | Potency [11] | Potency [13]

O=C(Nc1ccccc1)Nc1cnns1
inactive: Potency [1] | Potency [16] | outcome [3] | activity change, positive = activation [6] -23.5% | Potency [7] | Potency [8] | Potency [10] | Potency [11] | Potency [20] | Potency [12] | Potency [13] | Potency [14] | Potency [15]
active: Potency [17] 27.5 µM | Potency [19] 27.5 µM

CCCCCCCCOC(=O)c1ccc(C(=O)OCCCCCCCC)c(C(=O)OCCCCCCCC)c1
inactive: Potency [1] | outcome [3] | Potency [4] | Potency [7] | Potency [17] | Potency [8] | Potency [9] | Potency [10] | Potency [18] | Potency [11] | max response [19] -3.25% | Potency [20] | Potency [12] | Potency [13] | Potency [14] | Potency [15]

C=CCOC(C)=O
inactive: Potency [1] | Potency [16] | outcome [3] | Potency [4] | Potency [7] | Potency [17] | Potency [8] | Potency [9] | Potency [10] | Potency [18] | Potency [11] | max response [19] -6.55% | Potency [20] | Potency [12] | Potency [13] | Potency [14] | Potency [15]

CCCC(=O)Cl
inactive: Potency [1] | Potency [2] | outcome [3] | Potency [4] | Potency [7] | Potency [17] | Potency [8] | Potency [9] | Potency [10] | Potency [18] | Potency [11] | max response [19] 17% | Potency [12] | Potency [13] | Potency [14] | Potency [15]

C=CC(=O)OCC(C)O (configuration not stated)
inactive: Potency [1] | Potency [2] | Potency [4] | Potency [5] | Potency [7] | Potency [8] | Potency [9] | Potency [10] | Potency [18] | Potency [11] | max response [19] 21.2% | Potency [20] | Potency [12] | Potency [13] | Potency [14] | Potency [15]
